Measurements as given in PubChem BioAssay AID485313 (National Center for Advancing Translational Sciences (NCATS), 2010).
Screen size: about 320,000 compounds; about 7,600 (2.4%) were called active. Inconclusive results (about 3%) are left out. Calls come from the whole dose curve; as a rule, active = well fitted activation curve with a large enough effect; inconclusive = small, poorly fitted or top-dose-only effect; inactive = no such curve, though single readings can be large or run the other way. The list comes from a sample in which actives are over-represented; it also holds similar structures and randomly drawn compounds. Where a call stands in place of a potency, no number is given.

Assay: qHTS Assay for NPC1 Promoter Activators; note: nearly all actives have a fitted effect of over 60% in size;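 for activation: reporter is driven by a mutant NPC1 promoter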
Settings: Huh7 NPC1 promoter luciferase reporter, 24 h; series mostly up to 9.22 µM
Procedure, shortened: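 Readout is luciferase luminescence, reflecting NPC1 promoter activation in stably transfected Huh7 cells after 24 h compound exposure at 37 °C in reduced-serum medium with 10% FBS.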
Potency is the fitted concentration of half-maximal effect.

| SMILES | Potency |
| --- | --- |
| CN(CC(=O)Nc1ccc(Cl)cc1)C(=O)c1ccc(COc2ccccc2)cc1 | inactive |
| COc1ccc(NC(=S)N2CCc3cc(OC)c(OC)cc3C2)cc1 | inactive |
| CCCn1nc(C(=O)OCc2nc(N)nc(Nc3ccccc3C)n2)c2ccccc2c1=O | inactive |
| CC(C)(C)OC(=O)N[C@H](C(=O)OC(C)(C)C)c1ccc(Br)cc1 | inactive |
| Cc1ccc(S(=O)(=O)NCCNC(C)c2ccc(Br)cc2)cc1 (configuration not stated) | inactive |
| COc1ccc(C2=Nc3cc(C)ccc3OC2)cc1 | 891 nM (active) |
| CCN(CC)c1ccc(C(=O)N/N=C/c2ccc(N3CCOCC3)cc2)cc1 | inactive |
| C1=C(CCNc2ncnc3c2cnn3-c2ccccc2)CCCC1 | 1780 nM (active) |
| O=C(CSCc1ccc(Cl)cc1)N1CCN(Cc2ccc3c(c2)OCO3)CC1 | inactive |
| CCC(C)NC(=O)CCCc1ccccc1 (configuration not stated) | inactive |
| O=c1c2cc(-c3ccccc3)sc2nc2n1N=C(c1cccs1)CS2 | 3160 nM (active) |
| CC(=O)c1ccc2c(c1)OCCOCCOc1ccc(C(C)=O)cc1OCCOCCO2 | inactive |
| COc1ccc(NC(=S)N2N=CCC2c2ccccc2)cc1 (configuration not stated) | 1410 nM (active) |
| CCN(CC)CCN1C(=O)C(=O)/C(=C(/O)c2cnn(-c3ccccc3)c2C)C1c1cccs1 (configuration not stated) | 3980 nM (active) |
| CC(=O)Nc1ccc(-c2csc(NC=C3C(=O)OC(C)(C)OC3=O)n2)cc1 | inactive |
| COc1ccc(OCCNC(=O)c2cc(C3CC3)nc3c2cnn3C(C)C)cc1 | inactive |
| COc1ccccc1-c1cc(C(=O)NCCCn2ccnc2)no1 | inactive |
| CC1(C)O[C@@H]2[C@H](O1)[C@@H](CO)O[C@H]2n1c(N2CCCCC2)nc2c(N)ncnc21 | inactive |
| CCCCn1c(N)c(N(CCC(C)C)C(=O)COC(=O)c2ccc(CC)cc2)c(=O)[nH]c1=O | inactive |
| C[C@H](OC(=O)n1ccnc1)[C@@H]1O[C@@]2(C)CCC[C@@H]1O2 | inactive |
| O=C(/C=C/c1ccc2c(c1)OCO2)NCc1cn2cc(Cl)ccc2n1 | inactive |
| O=C(/C=C/c1cnc2ccccc2n1)NC1CCCCCC1 | 3550 nM (active) |

| SMILES | Potency |
| --- | --- |
| CCOCc1c(C(=O)N2CCN(Cc3ccc(Br)s3)CC2)oc2ccccc12 | inactive |
| CC(=O)C1(C)N(O)C(C)(C)C(c2cccs2)=[N+]1[O-] (configuration not stated) | 100 nM (active) |
| CC(NC(=O)c1cccc(S(=O)(=O)N2CCc3ccccc3C2)c1)c1ccco1 (configuration not stated) | inactive |
| COc1ccc2nc(NC(=O)c3ccc(Br)s3)sc2c1 | 3980 nM (active) |
| COc1ccc(NC(=O)CS(=O)(=O)c2ccccc2)cc1 | inactive |
| O=C(CN1CCN(S(=O)(=O)c2ccc(Cl)s2)CC1)N1CCCCC1 | inactive |
| Cc1noc(C)c1S(=O)(=O)Nc1ccc(C(=O)N2CCN(c3ccc(F)cc3)CC2)cc1 | inactive |
| CCOc1ccc(NS(=O)(=O)c2ccc(Cl)c(C(=O)N(C)Cc3cccnc3)c2)cc1 | inactive |
| Cc1cccc(NC(=O)COc2ccc(Br)cc2C)n1 | 2820 nM (active) |
| Cc1ccccc1Nc1nc(N)nc(CSc2nnc3ccccn23)n1 | inactive |
| O=C1CC[C@H](O)CCN1[C@H](CSc1ccc(Br)cc1)Cc1ccccc1 | inactive |
| O=C(/C=C/c1ccccc1)Nc1nnc(SCC(=O)c2ccc3ccccc3c2)s1 | inactive |
| O=c1c2ccccc2c(-c2ccc(F)cc2)nn1-c1ccc(C(F)(F)F)cc1 | inactive |
| CCn1c(=N)n(CC(=O)c2cccc(OC)c2)c2ccccc21 | 3550 nM (active) |
| CN1CCN(c2ccc(NC(=O)c3ccccc3)cc2)CC1 | 2510 nM (active) |
| CCNC(=O)c1cccc(NC(=O)C2CC(=O)N(CCc3ccccc3)C2)c1 (configuration not stated) | inactive |
| COc1ccccc1N1CCN(C(=O)CSc2ncnc3c2cnn3-c2ccc(C)c(C)c2)CC1 | inactive |
| C/C(=N/NC(=O)C1COc2ccccc2O1)c1ccco1 (configuration not stated) | inactive |
| O=C(CN1CCN(c2ccc(Cl)cc2)CC1)N1CCCC1 | inactive |
| C=C(C)C(=O)Nc1cccc(C2=NOC3(C2)C[C@H](C(N)=O)N(C(=O)C(c2ccccc2)c2ccccc2)C3)c1 (some centres not stated) | inactive |
| Cc1ccc2[nH]cc(CCCN3C(=O)c4ccccc4C3=O)c2c1 | inactive |
| CC(C)CNC(=O)C(=O)NCc1ccccc1 | inactive |

| SMILES | Potency |
| --- | --- |
| Cc1ccc(C)c(NC(=O)c2ccc3nccnc3c2)c1 | inactive |
| Cc1sc(NC(=O)c2ccc3ncsc3c2)c(C(N)=O)c1C | 1580 nM (active) |
| Cc1nc(NC(=O)c2ccc3c(c2)OCCO3)ccc1Br | 1000 nM (active) |
| CC1CCCCC1NC(=O)COC(=O)Cc1ccc(Cl)cc1 (configuration not stated) | inactive |
| Cc1ccc(S(=O)(=O)N2CC(O)C[C@H]2C(=O)OCC(=O)Nc2ccc(N3CCOCC3)cc2)cc1C (some centres not stated) | inactive |
| COc1ccc(C(=O)COC(=O)c2ccc([N+](=O)[O-])s2)cc1OC | inactive |
| Cc1ccc(C)c(NC(=O)C(c2ccccc2)N2CCN(CC(=O)NC3CC3)CC2)c1 (configuration not stated) | inactive |
| O=C(Nc1cccnc1)c1cc(Cl)ccc1Cl | inactive |
| O=S(=O)(NCCCCCCNS(=O)(=O)c1c(F)cccc1F)c1ccc2c(c1)OCCO2 | inactive |
| CCCNS(=O)(=O)c1ccc(CCC(=O)NCc2cccnc2)cc1 | inactive |
| O=C(CSc1nnc(-c2ccco2)n1CC1CCCO1)c1ccccc1 (configuration not stated) | inactive |
| COc1cc(C(=O)OCc2ccc([N+](=O)[O-])cc2)cc(OC)c1OC | inactive |
| CN1CCN(S(=O)(=O)c2ccc(N3CCN(c4ccccc4O)CC3)c([N+](=O)[O-])c2)CC1 | inactive |
| CCCCn1c(N)c(N(CCC(C)C)C(=O)COC(=O)c2cccnc2OCC)c(=O)[nH]c1=O | inactive |
| COc1ccc(CNC(=O)COC(=O)c2c(C)nn(-c3ccccc3)c2C)cc1OC | inactive |
| Cc1ccccc1-c1cc(C(=O)NCC2CC2)n(CC2CC(c3cccnc3)=NO2)n1 (configuration not stated) | inactive |
| Cc1ccc(C(=O)/C=C/Nc2ccc(S(=O)(=O)Nc3onc(C)c3C)cc2)cc1 | inactive |
| COc1ccc(-c2cc(C(=O)NCCCN3CCOCC3)no2)cc1 | inactive |
| Cc1ccccc1CSCC(=O)NC(=O)NC(C)(C)C | inactive |
| COc1ccc2c(c1OC)C(=O)c1ccccc1C2=O | 2820 nM (active) |
| Cc1ccc(-n2nc3ccc(NC(=O)/C=C/c4ccco4)cc3n2)cc1C | inactive |
| COc1cccc(-c2ccc3c(c2)S(=O)(=O)c2cccc(C(=O)O)c2C3=O)c1OC | inactive |

| SMILES | Potency |
| --- | --- |
| CC(=O)c1cccc(S(=O)(=O)N2CCC(n3nnc4cc(F)ccc43)CC2)c1 | inactive |
| Cc1ccnc(-n2sc3ccccc3c2=O)n1 | inactive |
| N#Cc1ccc(C2=CC(=O)C[C@H](c3ccc(Cl)cc3)C2)cc1 | inactive |
| O=C(NC1CCCCCC1)c1cccnc1Sc1ccc(Cl)cc1 | inactive |
| Cc1sc2ncnc(N3CCC(C(=O)Nc4ccc(F)cc4Cl)CC3)c2c1C | inactive |
| CCOc1ccc(C(=O)CCC(=O)Nc2ccncc2)cc1 | inactive |
| Cc1ccc(NC(=O)Nc2ccc3oc(C)nc3c2)cc1 | 1120 nM (active) |
| O=C(Nc1cc(C(F)(F)F)ccc1Cl)c1cc(C2CC2)on1 | inactive |
| COC(=O)[C@]1(C)CCC[C@@]2(C)C3CC[C@]4(OC(C)=O)C[C@@]3(CCC21)CC4=NO (some centres not stated) | inactive |
| COc1ccc(Oc2c(Cl)cnn(-c3ccccc3)c2=O)cc1 | inactive |
| CCCCSc1nnc(-c2ccc(C)cc2)o1 | 794 nM (active) |
| CCN(CC(=O)Nc1ccccc1C(=O)NC1CC1)Cc1cccs1 | inactive |
| N#Cc1nc(Cc2cccc3ccccc23)oc1NCc1ccc2c(c1)OCO2 | inactive |
| COc1ccccc1C(CNC(=O)c1cccc(S(=O)(=O)Nc2ccc(F)cc2)c1)N(C)C (configuration not stated) | inactive |
| COc1cccc(-c2cc(C(=O)N3CCN(c4ccccc4OC)CC3)no2)c1 | inactive |
| CC(=O)c1ccc(NC(=O)c2cc(-c3cccs3)on2)cc1 | inactive |
| O=C(Nc1ccc(NC(=O)c2ccc3c(c2)OCO3)cc1)c1cccc(Cl)c1 | inactive |
| C/C(=N\NC(=O)c1nc(C)cc(C)n1)c1ccccc1 | 1580 nM (active) |
| c1csc(-c2nnc(COc3ccc4c(c3)OCO4)o2)c1 | inactive |
| c1ccc2sc(NN=C3CCCC3)nc2c1 | 1410 nM (active) |
| Cn1ccsc1=NC(=O)c1cc(S(=O)(=O)N2CCOCC2)ccc1Cl | inactive |
| CCOc1nnc(C)c2c(C)n(-c3cccc(Cl)c3)nc12 | inactive |

| SMILES | Potency |
| --- | --- |
| O=C(O)c1ccc(N=NN2CCOCC2)cc1 | inactive |
| CCCCN(CC(=O)Nc1cccc(S(=O)(=O)N2CCCC2)c1)Cc1nc2ccccc2c(=O)[nH]1 | inactive |
| N#CC1(NC(=O)COC(=O)CSc2ccc(F)cc2)CCCCC1 | inactive |
| O=C(Nc1cccc([N+](=O)[O-])c1)c1ccc2c(c1)OCO2 | inactive |
| Cc1ccc(S(=O)(=O)N2CCCCC2)cc1NC(=O)c1cccnc1 | inactive |
| CCn1nc(C(=O)OCC(=O)N2c3ccccc3CC2C)c2ccccc2c1=O (configuration not stated) | inactive |
| CC(c1ccccn1)N(C)C(=O)c1ccc2nc(Cc3cccc(Cl)c3)oc2c1 (configuration not stated) | 3980 nM (active) |
| CC(C)CNC(=S)Nc1ccc(F)cc1 | inactive |
| COc1cccc(C(=O)Nc2cc3c(cc2Br)OCCCO3)c1 | 2820 nM (active) |
| CCOc1ccc(NC(=O)CN(C)C(=O)Cc2sc(C)nc2-c2ccc(F)cc2)cc1OCC | inactive |
| CC(=O)Nc1cccc(-c2cnc3ccccc3n2)c1 | 2820 nM (active) |
| CC1CCN(C(=O)CCNC(=O)c2ccccc2)CC1 | inactive |
| COc1ccc2c(c1OC)C(=O)N(c1ncn[nH]1)C2 | inactive |
| N#Cc1ccc(C2N=C(c3ccccc3)NO2)cc1 (configuration not stated) | 1260 nM (active) |
| c1ccc(-n2ncc3c(N4CCCC4)ncnc32)cc1 | 2510 nM (active) |
| C=C(C)CNc1cc(S(=O)(=O)N2CCOCC2)ccc1Oc1ccccc1 | inactive |
| CC(=O)c1cccc(NC(=O)C2COc3ccccc3O2)c1 (configuration not stated) | inactive |
| CCOc1cc(CN2CCN(C(=O)CC(C)C)CC2)ccc1OC | inactive |
| CC(=O)C[C@@H](O)CC(=O)[C@H]1OC(=O)CCCCCCc2ccccc21 | inactive |
